In the library only some 6% were active in any assay of this set; here they are far more common.
Tau fibril FP = tau fibrillization inhibition (FP); P10636; K18 P301L tau heparin fibrillization, Alexa594 FP, 6 h; Potency, µM (series often up to 57.7 µM), for inactives: at the highest dose activity, negative = inhibition, usual class: inhibitors; 280,000 tested, 0.39% active; AID 1468; note: potency is the fitted concentration of half-maximal effect; % is set by controls: 0 for no effect and ±100 for the full control effect; nearly all actives have a fitted effect of over 55% in size
Target sequence (P10636 561-689 P618L limits assumed): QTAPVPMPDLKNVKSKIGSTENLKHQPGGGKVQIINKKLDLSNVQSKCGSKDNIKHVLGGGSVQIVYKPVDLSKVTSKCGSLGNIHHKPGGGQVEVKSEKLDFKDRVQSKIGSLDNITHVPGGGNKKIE
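Recombinant K18 P301L […], labeled with Alexa 594 at 0.24 uM over 15 uM unlabeled; heparin inducer 20 uM final; 37 C, 6 hr; FP endpoint.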
Tau fluor cs = counter-screen for tau fibril formation inhibitors; Potency, µM (titrated, usually from 57.7 µM), without a hit: at the top dose activity change, negative = decrease; tau K18 P301L Alexa594 fluorescence, heparin fibrillization; AID 1463; 280,000 tested, 0.93% active; note: potency is the fitted concentration of half-maximal effect; % is set by controls: 0 for no effect and ±100 for the full control effect; nearly all actives have a fitted effect of over 55% in size
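Human K18 P301L tau (15 uM unlabeled plus 0.24 uM Alexa 594-labeled, final) in 100 mM sodium acetate pH 7 was mixed with compound and 20 uM heparin and incubated 6 hr at 37 C.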
PLK1 PBD block = blocks phosphopeptide binding to human PLK1 polo-box domain; P53350; Plk1 PBD binding of FITC phosphopeptide, fluorescence polarization; Potency, µM, inactives show max response, negative = inhibition, most hits filed as inhibitors; 360,000 tested, 2.8% active; note: potency is the fitted concentration of half-maximal effect; series mostly up to about 57 µM; % is set by controls: 0 for no effect and ±100 for the full control effect; nearly all actives have a fitted effect of over 65% in size
Target sequence (P53350 whole entry, looked up, the tested form may be a part): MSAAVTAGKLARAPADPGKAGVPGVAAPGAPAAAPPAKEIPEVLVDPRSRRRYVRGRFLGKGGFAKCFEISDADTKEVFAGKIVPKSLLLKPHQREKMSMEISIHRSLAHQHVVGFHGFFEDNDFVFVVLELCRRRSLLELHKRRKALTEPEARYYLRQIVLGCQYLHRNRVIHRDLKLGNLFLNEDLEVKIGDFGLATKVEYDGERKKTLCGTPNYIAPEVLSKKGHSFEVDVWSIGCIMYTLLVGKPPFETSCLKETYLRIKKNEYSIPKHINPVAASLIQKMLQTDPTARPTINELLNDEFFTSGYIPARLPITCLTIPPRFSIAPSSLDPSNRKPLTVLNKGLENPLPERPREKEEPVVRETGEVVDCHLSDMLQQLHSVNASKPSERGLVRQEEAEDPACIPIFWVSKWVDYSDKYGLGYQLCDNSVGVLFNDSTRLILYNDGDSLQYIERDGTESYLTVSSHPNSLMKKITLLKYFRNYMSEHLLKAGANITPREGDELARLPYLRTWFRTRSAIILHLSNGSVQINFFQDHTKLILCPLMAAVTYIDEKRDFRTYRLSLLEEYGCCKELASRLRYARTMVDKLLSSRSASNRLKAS
Sfp PPTase inh = Sfp phosphopantetheinyl transferase inhibition; Q9F4F7; Biochemical Sfp PPTase activity, qHTS; Potency, µM, inactives show largest response in the series, negative = inhibition, actives largely listed as inhibitors; 310,000 tested, 3.5% active;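 note: the enzyme is Sfp with the accession as filed and its product quenches rhodamine fluorescence; potency is the fitted concentration of half-maximal effect; 0% = enzyme reaction without inhibitor and -100% = no enzyme wells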
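After 15 min at room temperature with compound, 15 nM Sfp received 5 uM rhodamine-CoA plus 12.5 uM BHQ-2-ybbR (50 mM Hepes pH 7.6, 10 mM MgCl2). Rate came from the fluorescence difference over 30 min, ex 525/em 598 nm.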
VDR inhibitor = inhibitors of human vitamin D receptor; VDR-SRC2-3 peptide fluorescence polarization, 2 h; Potency, µM, without a hit: max response, negative = inhibition, hits mostly inhibitors; 400,000 tested, 0.93% active; note: potency is the fitted concentration of half-maximal effect; % is set by controls: 0 for no effect and ±100 for the full control effect
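Signal is fluorescence polarization, reporting how far test compounds block the interaction of VDR with the SRC2-3 coregulator peptide after a 2 h room-temperature incubation.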
Tau fibril ThT = tau fibrillization inhibition (ThT binding); recombinant tau K18 P301L (four-repeat tau fragment), heparin-induced fibrillization, ThT fluorescence; 270,000 tested, 2.1% active; P10636; AID 1460; Potency, µM (series often up to 57.4 µM), inactives show at the highest dose activity, negative = inhibition, actives largely listed as inhibitors; note: potency is the fitted concentration of half-maximal effect; % is set by controls: 0 for no effect and ±100 for the full control effect; nearly all actives have a fitted effect of over 55% in size
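Recombinant human tau K18 fragment […] carrying P301L, 15 uM unlabeled plus 0.24 uM Alexa 594-labeled, was fibrillized with 20 uM heparin in 100 mM sodium acetate pH 7 for 6 hr at 37 C; 30 uM ThT fluorescence read after 1 hr.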
USP1 UbRho = validation of human USP1/UAF1 inhibitors; 50 tested, 50% active; shares compounds with VDR inhibitor; AID 540327; Ub-Rhodamine cleavage, fluorescence kinetic read; Potency, µM (top dose mostly 114 µM), without a hit: at the top dose activity change, negative = inhibition, usual class: inhibitors
VDR inh confirm = inhibits human vitamin D receptor, primary hit validation; shares compounds with VDR inhibitor; VDR-coactivator inhibition assay, qHTS confirmation; Potency, µM, hits mostly inhibitors; 840 tested, 89% active; AID 602199; note: potency is the fitted concentration of half-maximal effect
VDR FP fluor = confirmation of human VDR-coactivator binding inhibitors, fluorescein label; shares compounds with VDR inhibitor; VDR-coactivator binding, fluorescein fluorescence polarization; Potency, µM (series often up to 57.1 µM), without a hit: at the highest dose activity change, negative = inhibition, usual class: inhibitors; 840 tested, 48% active; note: potency is the fitted concentration of half-maximal effect
VDR bla reporter = confirmation of human vitamin D receptor inhibitors in reporter cells | 840 tested, 23% active | AID 602202 | shares compounds with VDR inhibitor | Potency, µM (titrated, usually from 46.1 µM), without a hit: at the top dose activity change, negative = inhibition, hits mostly inhibitors | VDR beta-lactamase reporter cells, FRET ratio; cells co-treated with VDR agonist LG190178; note: potency is the fitted concentration of half-maximal effect; % is set by controls: 0 for no effect and ±100 for the full control effect
VDR cytotox = cytotoxic in counter-screen for VDR inhibitors | cytotoxicity counter-screen, cell viability, qHTS | 840 tested, 18% active | shares compounds with VDR inhibitor | Potency, µM (series often up to 48.3 µM), for the others: at the highest dose activity change, negative = cytotoxicity, most hits filed as cytotoxic | AID 602204;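 note: potency is the fitted concentration of half-maximal effect; plate controls were DMSO for no effect and high-concentration cycloheximide for full effect; nearly all actives have a fitted effect of over 75% in size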
* marks the source's active call; other numbers are inactive results; u = inconclusive; x = no result shown; ! = a repeat was not active. Calls come from the whole dose curve; as a rule, active = well fitted curve in the direction sought with a large enough effect; inconclusive = small, poorly fitted or top-dose-only effect, or another doubt; inactive = no such curve, though single readings can be large; an effect the other way counts as inactive or inconclusive.

SMILES | Tau fibril FP | Tau fluor cs | PLK1 PBD block | Sfp PPTase inh | VDR inhibitor | Tau fibril ThT | VDR inh confirm | VDR FP fluor | VDR bla reporter | VDR cytotox | others
CCCc1c(OCCCOc2ccc(OCC(=O)O)cc2)ccc(CC=O)c1O | -5% | 4% | x | -11% | 35µM* | u | x | x | x | x | USP1 UbRho=59µM*
CCOC(=O)c1c(-c2ccc(-c3ccccc3)cc2)csc1NC(=O)CCN1CCOCC1 | 14% | -8% | -2% | -6% | -12% | u | x | x | x | x
Cc1ccccc1NC(=O)c1ccc(S(=O)(=O)N2CCCC2)cc1 | x | x | 2% | 11% | 6% | x | x | x | x | x
O=C1ON=C(c2ccccc2)/C1=C/c1ccc(O)cc1 | x | x | 1.7µM* | 50µM* | 35µM* | x | 11* | u | u | u
O=C(NCc1ccc2c(c1)CCN2C(=O)c1ccncc1)c1ccccc1Cl | -6% | -1% | x | x | 2% | 5% | x | x | x | x
COc1ccc(C(=O)/C=C/Sc2nc3ccccc3o2)cc1 | u | -3% | 0.75µM* | 1% | 18µM* | -16% | 6* | 3.2µM* | 21µM* | 21µM*
COCCNC(=O)CC(NS(=O)(=O)c1ccc(C)cc1)c1ccco1 (stereo not given) | 5% | 1% | 1% | -22% | -13% | -1% | x | x | x | x
CC(C)C[C@H](N)c1nnc(S(=O)(=O)Cc2ccc(F)cc2)o1 | u | -3% | u | 14µM* | 32µM* | -1% | u | 20µM* | u | u
Cc1ccc(NC(=O)Cn2nc(C)c3nn(-c4ccc(Cl)cc4)c(C)c3c2=O)cc1C | 3% | -3% | x | x | 11% | 17% | x | x | x | x
O=C(NCc1cccnc1)/C(=C\c1ccc(-c2ccc(Br)cc2)o1)S(=O)(=O)c1ccccc1 | u | 2% | u | 2% | 40µM* | u | 34* | u | 5.8µM* | 21µM*
C=CS(=O)(=O)c1c2cc(OC)ccc2nc2ccc(OC)cc12 | x | x | 2.7µM* | x | 50µM* | x | 24* | 14µM* | u | u
COc1ccc(CC2=CC(=O)c3ccccc3C2=O)cc1 | x | x | u | 25µM* | 20µM* | x | 4.2* | 3.2µM* | u | 16µM*
CC(=O)Nc1ccc(NC(=S)NC(=O)/C=C/c2ccc(Cl)cc2)cc1 | -8% | -7% | u | 16% | 1% | u | x | x | x | x
COc1ccc(NC(=O)/C(Cl)=C(/Cl)S(=O)(=O)Cc2ccc(C)cc2)cn1 | u | -25% | 21µM* | -3% | 16µM* | 8.9µM* | 19* | 13µM* | 5.8µM* | 21µM*
COc1ccc(OC)c(NC(=O)c2nc(S(=O)(=O)Cc3ccccc3F)ncc2Cl)c1 | x | x | x | x | x | x | 2.8* | 4µM* | 16µM* | 11µM*
CC1(C)CC(=O)C2=C(C1)OC1=C(C(=O)CC(C)(C)C1)C2c1ccc(O)c([N+](=O)[O-])c1 | -11% | -18% | -3% | 8% | 5% | -14% | x | x | x | x
CC(C)Cc1nc(N2CCN(C(=O)c3ccccc3)CC2)c(C#N)c2c1CCC2 | -3% | -6% | -5% | u | -8% | u | x | x | x | x
O=C(c1ccc(Cl)cc1)C(CN1CCCCC1)c1ccccc1 (stereo not given) | x | x | u | -29% | 20µM* | x | u | 22µM* | 13µM* | 18µM*
O=C(COc1ccc(Cl)cc1)Nc1ccc(-c2nc3ccccc3s2)c(O)c1 | -3% | 5% | x | x | -4% | u | x | x | x | x
CCN1CCc2nc3sc(C(=O)Nc4cccnc4Cl)c(N)c3cc2C1 | x | x | -11% | -20% | -19% | x | x | x | x | x
CCSC1=NC(C)(C)C=C(/C=C/c2ccc(Cl)cc2Cl)N1 | -6% | -20% | u | u | u | u | 14* | 16µM* | 23µM* | u
COc1cc(/C=C2\C(=O)ON=C2c2ccccc2)cc(Br)c1O | x | x | u | u | 25µM* | x | 3.8* | 175% | u | -21%
CCCCN1C(=O)C(=Nc2cccc3cnccc23)c2ccccc21 | -6% | -9% | -14% | 7% | 50µM* | u | 15* | u | 12% | 29%
O=C(c1ccco1)N1CCN(C(=O)c2ccco2)CC1 | x | x | -8% | x | x | x | x | x | x | x
COc1cc(/C=C2\C(=O)ON=C2c2ccccc2)cc(Cl)c1O | -6% | -10% | u | -31% | 45µM* | u | 5.3* | 199% | u | -28%
SMILES | Tau fibril FP | Tau fluor cs | PLK1 PBD block | Sfp PPTase inh | VDR inhibitor | Tau fibril ThT | VDR inh confirm | VDR FP fluor | VDR bla reporter | VDR cytotox | others
CNC(=O)C1CCCN(c2nnc(C)c3c(C)n(-c4ccccc4)nc23)C1 (stereo not given) | -1% | 7% | x | x | -4% | 8% | x | x | x | x
Cc1ccc2nc3sc(C(=O)N4CCOCC4)c(N)c3cc2c1 | 5% | -11% | -10% | -11% | -2% | -17% | x | x | x | x
c1ccc(CCc2nn3c(Cc4ccccc4)nnc3s2)cc1 | 1% | -1% | 11µM* | 22µM* | 79µM* | -16% | 28* | 25µM* | -5% | u
O=C(CCN1CCN(c2ccc([N+](=O)[O-])cc2)CC1)c1ccc(Cl)cc1 | x | x | u | u | 25µM* | x | 27* | 13µM* | 12% | u
Oc1ccccc1-c1nnc(-c2ccc(C(F)(F)F)cc2)o1 | -1% | -8% | -8% | 11% | 1% | -10% | x | x | x | x
C/C(=C\c1ccc(C(=O)O)cc1)c1ccc2c(c1)C(C)(C)CCC2(C)C | 3% | 2% | 27µM* | 40% | -1% | -10% | x | x | x | x | USP1 UbRho=u
O=S(=O)(Nc1cccc(Cl)c1)c1ccc(-n2cccn2)cc1 | x | x | -14% | 4% | -2% | x | x | x | x | x

Assay outcomes (PubChem BioAssay)
